Active and inactive are the calls of the source. Calls come from the whole dose curve; as a rule, active = well fitted curve in the direction sought with a large enough effect; inconclusive = small, poorly fitted or top-dose-only effect, or another doubt; inactive = no such curve, though single readings can be large or run the other way.

This assay can be described thus: Cellular Toxicity (caspase-3) MRC-5 (AID 659).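 Note: cells exposed to compound for 16 h at 37 °C.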 Conditions: MRC-5 cells, luminescence, normalized: DMSO 0%, 10 µM staurosporine 100%; series mostly up to 91.7 µM; caspase-3 activation: at the top concentration. The text has this:
NIH Chemical Genomics Center [NCGC]
NIH Molecular Libraries Screening Centers Network [MLSCN]
National Institutes of Environmental Health Sciences [NIEHS]
National Toxicology Program [NTP]
We have developed a 1536-well cell-based assay for quantitative high throughput screening (qHTS) against a number of cell lines to determine in vitro caspase 3/7 activity of small molecules. This particular assay uses the MRC-5 cell line which is derived from human normal lung fibroblasts.
NCGC Assay Protocol Summary:
The Caspase-Glo 3/7 assay (Promega) is a homogeneous method to measure caspase-3 and caspase-7 activities in cultured cells. The quantitation of caspase 3/7 activity is based on the cleavage of a peptide-aminoluciferin substrate. After caspase cleaves the substrate the free aminoluciferin is liberated and serves as the substrate of luciferase, which generates the light. The luminescent signal is proportional to amount of caspase 3/7 activity present.
Using the Caspase-Glo 3/7 assay, the amount of caspase 3/7 activity was measured in the MRC-5 line with complete culture medium following compound treatment for 16 hours. The assay was performed in opaque white 1536-well plates. In the screen, tamoxifen and staurosporine were used as positive controls. Library compounds were measured for their ability to cause the activation of caspase 3/7 in the cell line, as reflected by an increase in luminescence signal, in a concentration-dependent manner. Data were normalized to the controls for basal activity (DMSO only) and 100% stimulation (10 uM staurosporine). AC50 values were determined from concentration-response data modeled with the standard Hill equation.
qHTS protocol for caspase 3/7 assay in MRC-5 cells
[Step] [Parameter] [Value] [Description]
1. Reagent; 5 uL; 1500 MRC-5 cells/well
2. Time; 5 hr; 37 °C incubation
4. Controls; 23 nL; Tamoxifen 0.23 uM to 100 uM & staurosporine 1.4 pM to 100 uM
5. Time; 16 hr; 37 °C incubation
6. Reagent; 5 uL; Caspase-Glo 3/7 reagent
7. Time; 1 hr; Room Temperature
8. Detection; Luminescence; Viewlux plate reader
Keywords: caspase 3/7, apoptosis, MRC-5 cell line, luminescence, NTPHTS, NTPHTS_NCGC, NIEHS, EPA, DSSTox, MLSMR, MLSCN, NIH Roadmap, qHTS, NCGC
On to `Cc1cc(C)nc(NS(=O)(=O)c2ccc(N)cc2)n1`, for which the “caspase-3 activation” value is -0.375% (inactive).
The figure for `CC(=O)Nc1ccc(C(=O)O)cc1` is 2.47% (inactive); for `O=C1C(c2[nH]c3ccccc3c2O)=Nc2ccccc21` it is 1.27% (inactive).
As for `CCCC(O)C(CC)CO` (configuration not stated), the “caspase-3 activation” value is -1.41% (inactive).
As for `COc1ccc(O)cc1`, the “caspase-3 activation” value is 3.41% (inactive).
Regarding `CC1CC(OC(=O)c2ccccc2O)CC(C)(C)C1` (configuration not stated), the “caspase-3 activation” value is 2.83% (inactive).
For `CCCCOC(=O)c1ccc(N)cc1`, the “caspase-3 activation” value is 1.83% (inactive).
Take `O=C(c1ccccc1)C(O)c1ccccc1` (configuration not stated): the “caspase-3 activation” value was 3.67% (inactive).
Regarding `O=C(O)CCCCC1CCSS1` (configuration not stated), the “caspase-3 activation” value was 0.364% (inactive).
Take `CC(=O)Nc1ccccc1`: the “caspase-3 activation” value is -0.308% (inactive).
With `CCN(CC)C(=O)c1cccc(C)c1`, the “caspase-3 activation” value was -0.129% (inactive).
Under `CCCCCCCC(=O)OCC(COC(=O)CCCCCCC)OC(=O)CCCCCCC` stands -2.69% (inactive); under `Cc1cc(=O)[nH]c(=S)[nH]1`, -0.0687% (inactive); under `CC(=O)NS(=O)(=O)c1ccc(N)cc1`, 0.309% (inactive).
With `CCCCCC(N)=O`, the “caspase-3 activation” value was 1.55% (inactive).
The figure for `FC(F)(F)C(Cl)Br` (configuration not stated) is -0.679% (inactive); for `C=CCNC(N)=S` it is 1.51% (inactive); for `CC(=O)OCC(COC(C)=O)OC(C)=O` it is 4.99% (inactive).
For the molecule `O=C1c2cccc(O)c2C(=O)c2c(O)cccc21`, the “caspase-3 activation” value was 0.608% (inactive).
The figure for `Nc1ccc(S(=O)(=O)c2ccc(N)cc2)cc1` is -2.65% (inactive); for `Cc1c(N(C)C)c(=O)n(-c2ccccc2)n1C` it is 0.708% (inactive).
With `CC(=O)Nc1cccc(O)c1`, the “caspase-3 activation” value was 0.547% (inactive).

Source of the values: PubChem BioAssay (NCATS).
